Structures are written as SMILES. Calls of active or inactive are those of the source. No rule for the calls is given here.

In PubChem BioAssay AID1224917 one finds selectivity fold (ABL/SRC IC50) data, which are given here for one molecule.

The target of the assay is Proto-oncogene tyrosine-protein kinase Src (Homo sapiens) (UniProt P12931). Description: ABL/SRC IC50 fold difference, recombinant kinases – biochemical, recombinant kinase panel, profiling panel (AID 1224917). Particulars: 33P substrate incorporation, hits give high values.
Proto-oncogene tyrosine-protein kinase Src (Homo sapiens), sequence (P12931 whole entry, looked up): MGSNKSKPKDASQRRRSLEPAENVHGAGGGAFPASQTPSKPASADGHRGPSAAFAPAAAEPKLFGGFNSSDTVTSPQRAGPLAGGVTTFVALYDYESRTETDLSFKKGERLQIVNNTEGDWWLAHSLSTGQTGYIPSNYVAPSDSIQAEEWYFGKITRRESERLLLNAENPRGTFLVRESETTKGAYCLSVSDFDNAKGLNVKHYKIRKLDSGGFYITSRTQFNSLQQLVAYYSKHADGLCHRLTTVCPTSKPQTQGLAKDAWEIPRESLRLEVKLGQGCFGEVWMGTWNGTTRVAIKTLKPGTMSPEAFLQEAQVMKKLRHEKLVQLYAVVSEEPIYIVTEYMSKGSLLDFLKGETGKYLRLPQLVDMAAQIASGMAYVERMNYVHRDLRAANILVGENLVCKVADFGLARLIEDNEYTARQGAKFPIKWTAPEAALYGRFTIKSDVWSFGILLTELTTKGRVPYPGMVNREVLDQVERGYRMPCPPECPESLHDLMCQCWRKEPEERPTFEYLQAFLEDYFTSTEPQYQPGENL

`COc1cc(-c2nn(CCN3CCC(N(C)C)CC3)c3ncnc(N)c23)ccc1NC(=O)OC(C)(C)C`: the selectivity fold (ABL/SRC IC50) is > 950 (active).
